# S1P4 ag – activates the human S1P4 receptor; activation, % at 4.98 µM; O95977; 0.35% of 220,000 active; S1P4-expressing cell line, agonist reporter assay; in the data active = activation above about 11%;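 also: 0% = DMSO vehicle and 100% = reference agonist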
# Target sequence (O95977 whole entry, looked up): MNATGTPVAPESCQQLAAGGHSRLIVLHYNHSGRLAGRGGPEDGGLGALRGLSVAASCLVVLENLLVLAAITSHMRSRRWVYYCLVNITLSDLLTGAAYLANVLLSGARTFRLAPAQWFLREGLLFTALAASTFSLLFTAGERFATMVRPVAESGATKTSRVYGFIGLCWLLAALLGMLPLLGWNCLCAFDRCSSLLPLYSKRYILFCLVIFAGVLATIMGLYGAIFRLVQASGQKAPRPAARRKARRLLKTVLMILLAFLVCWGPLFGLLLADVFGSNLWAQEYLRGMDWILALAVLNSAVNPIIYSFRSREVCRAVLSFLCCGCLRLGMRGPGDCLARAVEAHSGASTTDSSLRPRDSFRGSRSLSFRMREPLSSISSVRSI
# S1P4 antagonist – antagonists of human S1P4 receptor. O95977. S1P4-expressing cells, antagonist mode, reporter read-out. inhibition, % at 4.98 µM. 0.26% of 220,000 active. AID 1510; in the data active = inhibition above about 29%;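 also: 0% = wells stimulated with agonist and 100% = vehicle wells without agonist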
# Hsp70 act – Hsp70 transcriptional activation, primary screen; HeLa Hsp70 promoter luciferase reporter, luminescence; scaled: vehicle 0, proteasome-inhibitor control 100%; activation, % at 10 µM; 0.04% of 200,000 active;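 active = activation above the mean across all tested compounds plus 3 SD, cutoff set per campaign, cut at about 5.5% in these data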;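 also: 100% = MG132 at 30 µM as the positive control and 0% = DMSO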
# CHOP inh – blocks CHOP induction under ER stress. inhibition, % at 10 µM. CHO-K1 CHOP-promoter luciferase, tunicamycin-induced, 15-18 h. 3.8% of 220,000 active;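 active = compounds that reduced the stress-induced luciferase reporter signal by more than about 70% of percent inhibition, limit read from the data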;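 also: 0% = tunicamycin plus vehicle and 100% = wells without tunicamycin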
# * hit, by the source's call; . = no result shown; ! = not confirmed by another sample. Compounds with a hit are over-represented: about 4.2% of the library has one in this group of screens.
SMILES,S1P4 ag,S1P4 antagonist,Hsp70 act,CHOP inh
COC(=O)C(O)(c1ccc(NC(=S)NC(=O)c2ccc(Cl)cc2Cl)cc1)C(F)(F)F (centres undefined),0.0,4.2,-0.2,71.2*
COC(=O)C1=Nc2ccccc2/C1=C\c1c(O)n(-c2ccc(Br)cc2)c(=O)[nH]c1=O,1.6,-28.6,-0.1,59.6
CCc1ccc(N2C(=O)NC(=O)/C(=C/c3cccn3CCOc3ccc(C(C)CC)cc3)C2=O)cc1 (centres undefined),0.9,-4.1,-0.4,86.1*
CCOC(=O)C1=C(N)OC2=C(C(=O)CCC2)C12C(=O)N1c3c(ccc(C)c32)C(C)=CC1(C)C (centres undefined),-1.1,-16.8,-0.3,26.0
ON1C2CCCCC2N(O)C1c1ccccc1 (centres undefined),-1.6,2.9,-0.2,88.6*
CCCCn1c(N)c(C(=O)NCc2cccs2)c2nc3ccccc3nc21,1.7,-11.5,-0.3,92.0*
CN(C)C=C1C(=O)N(C2CCCCC2)C(=O)N(C2CCCCC2)C1=O,2.0,-5.7,-0.4,77.0*
CN(C)CCc1nc2ccccc2c(=O)n1-c1ccccc1,2.1,-31.4,-0.3,19.2
CCCCCn1c(N)c(C(=O)NCc2cccs2)c2nc3ccccc3nc21,-0.4,-5.8,-0.1,68.5
CCCCCn1c(N)c(C(=O)NCCN2CCOCC2)c2nc3ccccc3nc21,3.5,4.1,0.3,45.7
CC(C)C(=O)c1cn(Cc2ccccc2C#N)c2ccccc12,1.6,-12.6,-0.2,77.4*
CCC(=NC1CC1)c1c(O)n(C2CCCCC2)c(=O)[nH]c1=O,-0.7,3.5,-0.1,39.8
Cn1cccc1/C=C1\C(=O)NC(=O)N(CCC2=CCCCC2)C1=O,4.5,-21.8,-0.3,49.2
O=c1c2ccccc2nc(C[n+]2ccccc2)n1-c1cccc(C(F)(F)F)c1,2.6,-5.6,-0.3,12.0
c1ccc(C2N3CCCN23)cc1 (centres undefined),0.8,-21.8,-0.2,19.9
CCC(=Nc1ccc2c(c1)CCC2)c1c(O)n(C2CCCCC2)c(=O)[nH]c1=O,1.8,-7.6,0.0,76.1*
O=c1c2ccccc2nc(/C=C/c2ccc(O)cc2)n1-c1cccc(O)c1,0.8,28.4,-0.3,71.0*
CCc1ccc(N2C(=O)NC(=O)/C(=C/c3cccn3CCOc3ccc(C)cc3)C2=O)cc1,1.8,-9.9,-0.3,90.0*
CCOC(=O)C1=C(N)Oc2cc(C)oc(=O)c2C12C(=O)N1c3c(cccc32)C(C)CC1(C)C (centres undefined),2.0,-4.8,0.0,83.4*
O=c1[nH]c(=S)[nH]c(O)c1N=Nc1ccc(SC(F)F)cc1,-1.4,15.4,.,5.4
C[N+](C)(C)c1ccccc1,0.0,-12.0,0.1,9.1
O=C(c1ccc(Cl)cc1)C1CCCN(Cc2ccc3nonc3c2)C1 (centres undefined),1.6,1.2,0.1,22.1
O=C(c1ccc(C(F)(F)F)cc1)C1CCCN(Cc2ccncc2)C1 (centres undefined),1.9,-9.0,-0.3,58.1
C=CCn1c(O)c(C=NCCCOc2ccc(CC)cc2)c(=O)[nH]c1=S,0.1,-0.9,-0.1,77.2*
CC(=Nc1ccc2c(c1)CCC2)c1c(O)n(C2CCCCC2)c(=O)[nH]c1=O,1.0,5.3,-0.1,87.1*
SMILES,S1P4 ag,S1P4 antagonist,Hsp70 act,CHOP inh
CCCCCCn1c(N)c(C(=O)NCCN2CCOCC2)c2nc3ccccc3nc21,5.8,-17.0,-0.3,85.7*
CN1C(=O)C(=Cc2ccccc2OCc2ccc(C(=O)O)cc2)C(=O)N(C)C1=O,0.1,0.0,0.1,1.7
CCC(C)N1C(=O)NC(=O)C2(Cc3c(ccc4ccccc34)N(C)C2)C1=O (centres undefined),0.4,-6.0,-0.1,75.8*
Cc1cccc(OCCn2cccc2/C=C2/C(=O)NC(=O)N(Cc3ccco3)C2=O)c1,-1.1,7.7,.,-32.5
CCOC(=O)C1=C(N)Oc2cc(C)oc(=O)c2C12C(=O)N1c3c(cc(OC)cc32)C(C)=CC1(C)C (centres undefined),0.0,-32.5,0.0,76.0*
Cc1ccc(/C=C2/C(=O)NC(=O)N(CCc3ccc(F)cc3)C2=O)o1,0.2,-6.4,0.2,83.3*
CCn1c(O)c(N=Nc2ccc(S(=O)(=O)N3CCOCC3)cc2)c(=O)n(CC)c1=S,1.8,-6.1,.,72.9*
C=CCN1C(=O)/C(=C/c2cccs2)C(=O)NC1=S,2.7,-9.1,-0.4,80.2*
CC(C)(C)c1cc([N+](=O)[O-])cc(C(C)(C)C)c1O,1.0,-6.2,-0.4,73.1*
CC(C)n1c(=O)c(C=Nc2ccc(F)cc2)c(O)n(Cc2ccco2)c1=O,1.8,-3.5,0.1,58.9
CCOC(=O)C(O)(c1ccc(NC(=S)NC(=O)c2ccc(Cl)cc2Cl)c(C)c1)C(F)(F)F (centres undefined),0.6,-4.4,-0.4,70.2*
CCOc1ccc(-n2c(-c3cccs3)nc3ccccc3c2=O)cc1,-1.2,-17.4,0.1,19.1
CCOc1c(Cl)cc(CNCCc2c[nH]c3ccccc23)cc1OC,0.0,-6.2,0.3,11.0
COc1cc2c(cc1OC)[C@@H]1C(=O)c3ccc4c(c3O[C@@H]1CO2)C[C@H](C(C)C)O4,-1.8,4.6,.,78.5*
CC(=O)OC(C)(C)/C=C/C(=O)[C@](C)(O)[C@H]1[C@H](O)C[C@@]2(C)[C@@H]3CC=C4[C@H](C[C@H](O)C(=O)C4(C)C)[C@]3(C)C(=O)C[C@]12C,-1.4,67.3*,-0.4,28.9
CCOc1cc(CNCCc2c[nH]c3ccccc23)cc(Cl)c1OCC,0.7,-9.3,-0.2,80.0*
CCC(C)C1N=C(c2ccccc2)c2cc(Cl)ccc2N(CC(=O)NCc2ccco2)C1=O (centres undefined),0.8,-10.8,-0.2,88.2*
CN1CCN(Cc2cc(C(C)(C)C)c(O)c(C(C)(C)C)c2)CC1,0.4,10.5,-0.3,23.9
O=C1NC(=O)N(Cc2ccco2)C(=O)/C1=C\c1cccn1CCOc1ccc(Cl)cc1,-0.6,1.8,0.1,75.9*
CN1C(=O)C(=Cc2cccnc2)C(=O)N(C)C1=O,0.6,1.7,.,6.1
O=c1c2ccccc2nc(/C=C/c2ccc3c(c2)OCO3)n1-c1cccc(O)c1,0.5,-12.7,-0.4,1.3
O=C1NC(=O)N(CCC2=CCCCC2)C(=O)/C1=C\c1cccs1,-0.5,0.3,-0.1,93.9*
FC(F)(F)c1ccc2c(c1)nnn2C1CCN(Cc2nnnn2Cc2ccccc2)CC1,0.3,-10.2,0.0,88.2*
O=C1C=Cc2ccccc2C1=O,1.4,-16.1,-0.3,0.0
CCN(CC)c1ccc(N=Cc2c(O)n(Cc3ccccc3)c(=O)[nH]c2=O)cc1,-0.4,-1.3,-0.4,96.1*!
CCOC(=O)C(O)(c1ccc(NC(=S)NC(=O)c2ccc(Cl)cc2Cl)cc1)C(F)(F)F (centres undefined),0.0,5.7,-0.5,52.6
CCOc1ccc(N=Cc2c(O)n(Cc3ccccc3)c(=S)[nH]c2=O)cc1,-0.7,5.1,.,-15.6
CCOC(=O)C1=C(N)Oc2cc(C)oc(=O)c2C12C(=O)N1c3c(cccc32)C(C)=CC1(C)C (centres undefined),-0.8,20.0,-0.2,13.7
